Experimental data from ChEMBL document CHEMBL1156829.
“And” between values parts separate entries of the source, which are not always exact repeats. Equal values may be shown once. In all, about 5,400 compounds were measured (“IFI”: median about 2, highest 2% from about 22 on). The sample holds the highest values, similar compounds and a random draw of the others, so the mix is not that of the screen.

Assay: NOVARTIS: Inhibition Frequency Index (IFI) - the number of HTS assays where a compound showed > 50% inhibition/induction, expressed as a percentage of the number of assays in which the compound was tested.
Assay type: functional

Structure (SMILES) | IFI
Cc1ccccc1C=NNc1nc2ccccc2[nH]1 | 0%
O=C1Cc2c([nH]c3ccc(OCc4ccccc4)cc23)C2CC=CCC12 (stereo not given) | 0%
CCOC(=O)c1c(C)n(-c2ccccc2)c2ccc(O)cc12 | 2.54%
CCN1/C(=C/c2ccc3ccccc3[n+]2CC)C=Cc2ccccc21 | 22.7%
CCN1CCN(c2c(C(=O)c3ccccc3)cnc3cc(OC)c(OC)cc23)CC1 | 2.22%
COc1ccc(-c2nc(NC(=O)CS(=O)(=O)c3ccccc3)sc2C)cc1 | 0%
c1ccc(-c2cc(N3CCOCC3)nc(-c3ccccn3)n2)nc1 | 15.4%
CC(=O)N(C1=C(N(C)C)C(=O)c2ccccc2C1=O)c1cc(C)cc(C)c1 | 15.4%
CC(=O)NC(CO)C(O)c1ccc([N+](=O)[O-])cc1 (stereo not given) | 0%
CCCCCCC1CCC(O)(C(C)(O)C(=O)NC2C(=O)N3NCCCC3C(=O)N(O)C(COC)C(=O)NCC(=O)N3NCCCC3C(=O)N(O)C(C)C(=O)OC2C)OC1C (stereo not given) | 39.3%
CC(/C=C/C(=O)NO)=C\[C@@H](C)C(=O)c1ccc(N(C)C)cc1 | 22.6%
CCCCOc1ccc(C(=O)Oc2ccccc2-c2nc3cc(C)ccn3c2NC(C)(C)CC(C)(C)C)cc1 | 4.67%
O=C(NN=CC(Br)=Cc1ccccc1)c1ccc(F)cc1 | 0%
Cc1ccc(-c2cc(C(=O)OCC(=O)c3cccc([N+](=O)[O-])c3)c3cc(C)ccc3n2)cc1 | 0%
CCOc1cccc2oc(=O)c(C(=O)Nc3cc(C(C)(C)C)on3)cc12 | 0%
O=C(c1cccc([N+](=O)[O-])c1)c1ccc(Cl)c(Cl)c1 | 0%
CCC(c1nc2ccccc2c(=O)n1-c1ccc(F)c(Cl)c1)N(CCc1ccccc1)C(=O)COc1ccccc1 (stereo not given) | 1.87%
O=C(Nc1ccc(NC(=O)c2ccco2)cc1Cl)c1ccccc1 | 0%
COc1ccc(C(=O)Nc2ccc(-c3nc4ccc(NC(=O)c5ccc(OC)cc5)cc4[nH]3)cc2)cc1 | 12.8%
COc1ccc(OC)c(C2CC(=O)C3=C(C2)NC(=O)CC3c2ccc([N+](=O)[O-])cc2)c1 (stereo not given) | 0%
CCCCCC[n+]1ccccc1C=Cc1ccc(N(C)C)cc1 | 27.6%
CCC(C)(C)c1ccc(Oc2ccc(NC(=O)c3ccc([N+](=O)[O-])o3)cc2)cc1 | 15.2%
CC[C@@H](C(=O)[C@@H](C)[C@@H](O)[C@H](C)CCc1ccc(C)c(O)c1C(=O)O)[C@H]1O[C@](CC)([C@H]2CC[C@](O)(CC)[C@@H](C)O2)C[C@@H]1C | 26.9%
OCCCNc1cc(-c2ccccn2)nc(-c2ccccn2)n1 | 15.4%
Cc1nc([P+](c2ccccc2)(c2ccccc2)c2ccccc2)c(SCc2ccccc2)o1 | 21.6%

Structure (SMILES) | IFI
CC(=O)N(C1=C(N(C)C)C(=O)c2ccccc2C1=O)c1ccc(F)cc1 | 31.1%
Nc1ccc(-c2nc3cc(Oc4ccc(Oc5ccc6[nH]c(-c7ccc(N)cc7)nc6c5)cc4)ccc3[nH]2)cc1 | 5.8%
Cc1ccc(S(=O)(=O)NC(Cc2ccccc2)C(=O)N2CCC(C3CCN(C(=O)c4ccc([N+](=O)[O-])o4)CC3)CC2)cc1 (stereo not given) | 7.69%
Cc1ccc(S(=O)(=O)N=C2C=C(Sc3nnc[nH]3)C(=O)c3ccccc32)cc1 | 25%
CCN1/C(=C/C=C/C2=[N+](C)c3ccc(C)cc3C2(C)C)C=Cc2ccccc21 | 28.6%
CC1CCC(C(C)C)C(OC(=O)Cn2c(-c3ccccc3)[n+](C)c3ccccc32)C1 (stereo not given) | 13.1%
COCCOC(=O)C1=C(C)NC2=C(C(=O)CC(c3ccc(OC)c(OC)c3)C2)C1c1ccccc1Cl (stereo not given) | 2.33%
CC(c1nc2ccccc2c(=O)n1C)N1CCN(C(=O)C(C)(C)C)CC1 (stereo not given) | 0%
CCOC(=O)C1CCN(C(=O)c2cc(C(C)(C)C)nn2Cc2ccc(Cl)cc2Cl)CC1 | 1.63%
CCN1/C(=C/c2[se]c3ccccc3[n+]2CC)C=Cc2cc(OC)ccc21 | 19.6%
COc1ccc2[nH]c(=O)c(CN(C(=S)Nc3ccccc3OC)C3CCCC3)cc2c1 | 2.17%
Cc1ccc(S(=O)(=O)N=C2C=C(Sc3nc4ccccc4[nH]3)C(=O)c3ccccc32)cc1 | 12.7%
CCCCNC(=S)N(Cc1cccs1)Cc1cc2cc(C)ccc2[nH]c1=O | 1.82%
CCCN(CCC)[P+](CCC)(c1ccc([P+](CCC)(N(CCC)CCC)N(CCC)CCC)cc1)N(CCC)CCC | 3.7%
CCN1/C(=C/c2cccc[n+]2C)C=Cc2ccc(C)cc21 | 7.79%
CCCCSc1oc(C)nc1[P+](c1ccccc1)(c1ccccc1)c1ccccc1 | 22.2%
COc1ccc(/C=C(/C#N)C(=O)Nc2cccc3ccccc23)cc1 | 0%
Cc1ccc(-c2c3c4n(c(-c5ccc(Cl)cc5)cn4c2C(=O)Nc2ccccc2Cl)CCCC3)cc1 | 6.06%
CCOc1cc(-c2nnc3[nH]c(=O)n(C)c(=O)c3n2)ccc1OC(C)C | 4.44%
CCCC[n+]1c(C=C2C=Cc3ccccc3N2CC)sc2ccccc21 | 11.1%
Cc1ccn2c(NC(C)(C)CC(C)(C)C)c(-c3ccccc3OC(=O)c3ccc(C)c([N+](=O)[O-])c3)nc2c1 | 3.74%
O=C(Cc1ccccc1)Nc1ccc(C(=O)Nc2ccc(-c3nc4ccc(NC(=O)c5ccc(NC(=O)Cc6ccccc6)cc5)c(Cl)c4[nH]3)cc2)cc1 | 7.58%
O=C(Nc1cccc(Cl)c1)c1cc2ccccc2cc1O | 9.62%
Cn1c2ccccc2c2nnc(NN=Cc3ccccn3)nc21 | 15.4%
COCC(=O)NCc1ccc(OC2CCN(CC(c3ccccc3)c3ccccc3)CC2)cc1 | 1.41%

Structure (SMILES) | IFI
CC[n+]1c(/C=C2\Sc3ccc(C)cc3N2CCO)ccc2ccccc21 | 15.4%
O=C(CSc1oc(-c2ccc(Cl)cc2)nc1[P+](c1ccccc1)(c1ccccc1)c1ccccc1)c1ccccc1 | 21.4%
CC(C)C[C@@H]1NC(=O)[C@@H](CC(C)C)NC(=O)[C@H](C(C)C)NC(=O)[C@H]2CSSC[C@@H](NC1=O)C(=O)N2 | 25.9%
CCCN1/C(=C/c2sc3ccccc3[n+]2CC)C=Cc2ccccc21 | 23.1%
O=c1c2ccccc2[nH]c2ccc(F)cc12 | 0%
Brc1ccc(C=NNc2nc3ccccc3[nH]2)cc1 | 9.02%
Clc1ccccc1Nc1nc2nonc2nc1Nc1cccc(Br)c1 | 15.4%
Cc1ccc(S(=O)(=O)Oc2ccc(C=NN=C(N)N)cc2)cc1 | 0%
CCN1/C(=C/c2ccc3ccccc3[n+]2CC)Sc2c1ccc1ccccc21 | 24.1% and 14.3%
Nc1ccc(-c2nc3cc(Cc4ccc5[nH]c(-c6ccc(N)cc6)nc5c4)ccc3[nH]2)cc1 | 10.3%
CCN1C(=Cc2sc3ccccc3[n+]2C)C=Cc2ccc(C)cc21 | 23.8%
CC[n+]1c(/C=C2\Sc3ccc(OC)cc3N2C)ccc2cc(C)ccc21 | 14.3%
CCOC(=O)c1ccc(NCc2c(C)[nH]c(C(=O)OCC)c2C)cc1 | 0%
CCN1C(=Cc2sc3ccc(O)cc3[n+]2CC)C=Cc2cc(C)ccc21 | 15.4%
CCOc1ccccc1-n1c(SCC(=O)c2ccc(Cl)cc2)nc2[nH]ncc2c1=O | 1.16%
C=CCSc1oc(-c2ccco2)nc1[P+](c1ccccc1)(c1ccccc1)c1ccccc1 | 23.1%
CC(C)CNCc1cc(-c2ccc(F)cc2)ccc1O | 0.98%
O=C(Nc1nc(-c2ccccc2)cs1)c1ccccc1O | 9.79%
COc1cccc(-c2ccc(O)c(CN(C)CC(O)c3ccccc3)c2)n1 (stereo not given) | 2.56%
CN(C)c1ccc(/C=C/C(=O)NC(=O)c2ccccc2O)cc1 | 10.6%
O=C(Nc1cc(C(F)(F)F)cc(C(F)(F)F)c1)Nc1ccc2nnsc2c1 | 12.8%
COc1cccc2c1C(=O)C1C(O)=C3C(=C(O)C1C2=O)CC(O)(C(C)=NN=C1CC(C)(C)N(O)C(C)(C)C1)CC3OC1CC(C)(N)C(O)CO1 (stereo not given) | 21.4%
CC[n+]1c(C)cc2c([nH]c3ccccc32)c1C | 3.03%
OC(Cn1nnc2ccccc21)Cn1c2ccc(Br)cc2c2cc(Br)ccc21 (stereo not given) | 2.01%
CCCCN(C)Cc1cc(-c2cccc(OC)n2)ccc1O | 3.42%

Structure (SMILES) | IFI
NCC(c1ccc(F)cc1)c1ccc(F)cc1 | 0%
O=C(Nc1cccc(Oc2ccccc2)c1)NC(CN1CCCC1)c1ccccc1 (stereo not given) | 7.04%
Cc1nc2ccc(Cl)cc2c(O)c1I | 0.752%
COc1ccc2nc3cc(Cl)ccc3c(NCCN(CCN)CCN)c2c1 | 14.5%
CC(C)CC[n+]1ccccc1C=Cc1ccc(N(C)C)cc1 | 15.4%
Cc1c(Cl)cccc1NC(=S)N(CCCN(C)c1ccccc1)Cc1cccn1Cc1ccc(Cl)cc1 | 6.45%
CCN(CC)S(=O)(=O)c1ccc(-c2csc(Nc3ccc(C)c(C)c3)n2)cc1 | 4.71%
CC(C)NC(=O)c1ccc2c(c1)N=C(c1ccccc1)N(C1CC1)C2 | 2.47%
Cc1ccn2c(NC(C)(C)CC(C)(C)C)c(-c3ccccc3OC(=O)CCc3ccccc3)nc2c1 | 3.74%
Cc1ccc(C=Cc2ccc(N(C)C)cc2)[n+](C)c1 | 15.4%
CN(C)c1cc[n+](CC(=O)c2ccc(Cl)cc2)cc1 | 0%
COc1ccc(CCNc2nc(NCCC3CCCN3C)ncc2C(=O)NCc2ccccc2)cc1OC (stereo not given) | 1.92%
CCN1/C(=C/c2sc3ccc(-c4ccccc4)cc3[n+]2CCO)C=Cc2cc(OC)ccc21 | 7.14%
Oc1c2c(nc3cc(-c4ccccc4)nn13)CCCC2 | 7.14%
CC(C)CN(C(C(=O)NC(CN1CCCC1)c1ccccc1)c1ccccc1)S(=O)(=O)c1ccccn1 (stereo not given) | 1.96%
CCCCN(CCCC)[P+](N(CCCC)CCCC)(N(CCCC)CCCC)N(CCCC)CCCC | 27.3%
S=C(NN=Cc1ccccn1)NC1CC2CC1C1C=CCC21 (stereo not given) | 32.5%
CN(C)c1ccc(-c2cc(-c3ccccc3)[s+]c(-c3ccccc3)c2)cc1 | 31.4%
COc1ccc(/C=C/c2nc(=O)c3ccccc3o2)cc1 | 0%
COc1ccc(S(=O)(=O)N(C)CCCNc2ccnc3cc(Cl)ccc23)cc1 | 10.2%
Nc1ccc(-c2nc3cc(Oc4ccc5[nH]c(-c6ccc(N)cc6)nc5c4)ccc3[nH]2)cc1 | 15.4%
CSc1oc(C(C)(C)C)nc1[P+](c1ccccc1)(c1ccccc1)c1ccccc1 | 23.2%
O=C(NC(=C(Cl)Cl)[P+](c1ccccc1)(c1ccccc1)c1ccccc1)c1ccc(F)cc1 | 27.3%
N#Cc1ccc(NC(=O)c2cc(Cl)ccc2O)cc1 | 24.7%
Cc1cc(C)c2cc(CN(CCN(C)C)C(=S)NCCCN(C)C)c(=O)[nH]c2c1 | 3.12%
